Compounds with a hit are over-represented: about 2.4% of the library has one in this group of screens.
D2 antag – D2 dopamine receptor (human) antagonism; HEK293 TREx D2 cells, calcium flux, dopamine EC80; AID 485344; inhibition, % at 10 µM; P14416; actives 2% (n = 340,000); in the data active = inhibition above about 30%; inactive = below that, where a call was filed; also: 0% is about no effect
Target sequence (P14416 whole entry, looked up): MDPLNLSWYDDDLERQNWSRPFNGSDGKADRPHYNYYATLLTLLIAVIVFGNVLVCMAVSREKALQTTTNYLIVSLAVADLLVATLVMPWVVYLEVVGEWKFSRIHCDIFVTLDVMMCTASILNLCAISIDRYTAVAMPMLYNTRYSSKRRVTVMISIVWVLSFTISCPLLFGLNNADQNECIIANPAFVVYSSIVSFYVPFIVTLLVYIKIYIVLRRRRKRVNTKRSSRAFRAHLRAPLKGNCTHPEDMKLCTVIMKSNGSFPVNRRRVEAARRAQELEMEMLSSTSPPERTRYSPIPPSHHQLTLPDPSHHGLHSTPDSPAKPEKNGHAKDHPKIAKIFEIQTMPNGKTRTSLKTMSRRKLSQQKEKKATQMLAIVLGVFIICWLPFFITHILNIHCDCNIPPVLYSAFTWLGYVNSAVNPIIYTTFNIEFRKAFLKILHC
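Measurement of antagonist activity uses fluorescent calcium dye in inducible HEK293 T-REx D2 cells: 10 s baseline, compound addition with 180 s read, EC80 dopamine addition with a further 180 s read.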
D2 PAM-1 – human D2 receptor positive allosteric modulation; P14416; DiscoveRx D2 beta-arrestin cells, luminescence, 90 min; 100% = 57 uM dopamine signal; potentiation, % (concentration not given with the values); actives 0.23% (n = 360,000); AID 624464; in the data active = potentiation above about 50%; inconclusive = mostly about 30% to 49%
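PathHunter beta-arrestin assay in DiscoveRx D2 cells. Compounds were added with an EC20 of dopamine (50 nM final) for 90 min at 37 deg C. Luminescence was read 1 h after detection reagent, with 57 uM dopamine as the EC100 control.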
D2 ag-1 – human D2 receptor agonism in beta-arrestin assay. activation, % (no concentration beside the values). P14416. DiscoveRx PathHunter D2 beta-arrestin, luminescence, 90 min; 100% = 57 uM dopamine signal. actives 0.084% (n = 360,000); in the data active = activation above about 40%; inconclusive = between about 15% and that limit
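DiscoveRx PathHunter D2 beta-arrestin cells (2,100/well) attached overnight, then compound-stimulated 90 min at 37 C in HBSS/10 mM HEPES/0.1% Tween-20 buffer; beta-galactosidase complementation read by luminescence after 1 h at ambient temperature. Dopamine 57 uM final (EC100) as control.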
D2 PAM-2 – positively modulates the human D2 dopamine receptor allosterically; P14416; HEK293 T-REx D2, calcium flux, EC20 dopamine potentiation; potentiation, % at 10 µM; actives 0.34% (n = 340,000); AID 485347;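 active = potentiation over 3 SD above the plate norm, cut at about 30% in these data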; also: 0% is about no effect
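Using a no-wash calcium dye in inducible, force-coupled HEK293 Trex cells expressing D2, we tracked fluorescence each second for 180 s after compound, then for 180 s after EC20 dopamine to detect augmented signalling.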
D2 ag-2 – D2 dopamine receptor (human) agonism | actives 0.53% (n = 340,000) | activation, % at 2 µM | P14416 | HEK293 T-REx D2 cells, calcium flux agonist mode;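 active = activation over 3 SD above normal in the single-dose calcium agonist read, cut at about 30% in these data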; also: 0% is about no effect
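Agonism is scored from calcium flux in a force-coupled, inducible HEK293 cell line expressing D2, read kinetically for 180 s after compound addition against dopamine controls.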
D3 arrestin ag – confirmation of human D3 dopamine receptor agonists, beta-arrestin; actives 4% (n = 2,300); DiscoveRx D3 beta-arrestin cells, luminescence, 90 min; Potency, µM (series often up to 76.9 µM), for inactives: at the top dose activation, most hits filed as activators; shares compounds with D2 ag-2;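 also: potency is read from the fitted curve at half-maximal effect; 100% = dopamine control response; nearly all actives have a fitted effect of over 70% in size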
D2 ag-3 – counter-screen for D3 agonists: human D2 dopamine receptor agonism; DiscoveRx PathHunter D2 beta-arrestin, luminescence, 90 min; response scale: percent relative to full dopamine signal; actives 5.9% (n = 2,300); shares compounds with D2 ag-2; AID 720507; Potency, µM (doses to about 76.9 µM), for inactives: at the top dose activation, most hits filed as activators; also: potency is read from the fitted curve at half-maximal effect; % of control where 0% means no effect; nearly all actives have a fitted effect of over 70% in size
Numbers without * were called inactive; u = inconclusive; x = no result shown. Unless noted, calls follow the shape of the dose curve; as a rule, active = well fitted activation curve with a large enough effect; inconclusive = small, poorly fitted or top-dose-only effect; inactive = flat fitted curve, though single readings scatter.

SMILES	D2 antag	D2 PAM-1	D2 ag-1	D2 PAM-2	D2 ag-2	D3 arrestin ag	D2 ag-3
Cc1cc(-c2n[nH]c(=S)n2/N=C/c2sccc2C)n[nH]1	-15.0	-2.3	-2.1	-25.5	65.9*	-16.1%	-11.8%
Cc1cc(C)n2nc(C(=O)Nc3ccn(Cc4ccccc4C)n3)cc2n1	-7.7	-0.9	0.0	0.4	51.0*	2.1%	-1.9%
CCc1ccc(CN2CCCC(CCC(=O)N3CCN(c4ccccn4)CC3)C2)o1 (configuration not stated)	-21.7	-20.1	0.6	-16.7	25.2	-14.6%	-1.3%
COc1ccccc1OCc1nnc(-c2ccccc2)o1	x	x	x	-1.0	-0.5	x	x
CCc1ccccc1NC(=O)C1CCCN1S(=O)(=O)c1ccc(-c2ccc(=O)[nH]n2)s1 (configuration not stated)	-14.9	-10.1	7.3	5.1	9.7	11.4%	2.2%
CN(CCCNC(=O)CCCOc1cc(=O)n(C)c2ccccc12)Cc1ccccc1	23.0	-18.7	-4.7	-14.3	0.6	x	x
Cc1n[nH]c(C)c1S(=O)(=O)N1CCC(C(=O)N2CCn3c2nc2ccccc23)CC1	39.3*	-33.6	-7.2	-8.4	47.8*	-28.8%	-12.2%
Cc1cc(OCc2cc(C(=O)N3CCC(Oc4cccnc4)CC3)no2)cc(C)c1Cl	-7.0	-10.0	3.9	-15.2	50.7*	19.4%	u
CC(C)CCOc1ccc(C2N=C(N)Nc3nc4ccccc4n32)cc1 (configuration not stated)	x	x	x	25.1	x	x	x
CN(C)CCCNc1oc(-c2ccc(Cl)cc2)nc1S(=O)(=O)c1ccccc1	x	-6.3	-5.7	x	x	x	x
CCc1cccc(CC)c1NC(=S)NCCc1ccc(O)c(O)c1	25.5	-34.5	11.2	-13.8	36.4*	39.8µM*	u
COC(=O)C1CCN(Cc2cc(=O)oc3cc(C)c(Cl)cc23)CC1	20.5	-2.7	u	-7.7	31.1*	3.16µM*	24.0%
COc1cccc(C(C)NC(=O)Nc2ccccc2Cl)c1 (configuration not stated)	-19.6	-2.9	3.2	13.3	-1.0	-5.2%	-1.7%
CC(=O)Nc1ccc(N=Cc2c(O)c3ccccc3oc2=O)cc1	x	-8.1	-5.4	x	x	x	x
COc1cccc(CC(=O)OCC(=O)N(C)CC(=O)Nc2ccccc2Cl)c1	5.9	-10.7	-5.0	-3.9	-0.3	-8.9%	0.0%
CC(CCc1ccccc1)NCc1ccc(Cl)cc1Cl (configuration not stated)	45.0*	1.3	13.8	-26.4	51.8*	16.4%	9.8%
CCN(CC)C(=O)C1=CC(c2ccc3c(c2)OCO3)=NS(=O)(=O)N1C	x	x	x	3.8	9.8	x	x
CC1CC(C)CN(CCCSc2ccccc2)C1 (configuration not stated)	25.5	-38.0	-4.1	10.8	-0.3	x	x
CCCCn1c(=O)n(-c2cc(OC)ccc2OC)c(=O)c2c3c(sc21)CN(C(C)=O)CC3	x	x	x	-19.3	0.3	x	x
S=c1[nH]cc2cnccn12	x	-11.2	-4.0	x	x	x	x
COc1ccccc1N1CCN(CCCCOc2ccc(C)cc2C)CC1	81.7*	0.2	9.5	-28.9	61.7*	2.7%	7.0%
Cn1nc(C(F)(F)F)c(-c2ccc(F)cc2)c1NC(=O)c1ccco1	-5.7	-3.3	0.8	-3.1	-0.2	0.6%	2.0%
COc1ccccc1NC(=O)NCCCN1CCN(c2cccc(Cl)c2)CC1	63.1*	-15.4	-3.8	-24.4	49.3*	3.0%	10.3%
CC(C)CCN1C(Nc2ccccc2)=NC[C@@H]1CC(C)C	-1.2	-8.9	-3.8	-24.0	0.4	x	x
Cc1ccc2occ(CN3CCN(c4ccccc4)CC3)c(=O)c2c1	67.4*	-2.0	12.7	x	12.9	-4.8%	24.6%
SMILES	D2 antag	D2 PAM-1	D2 ag-1	D2 PAM-2	D2 ag-2	D3 arrestin ag	D2 ag-3
CCOc1ccc(CC(=NCCc2ccccc2)C2=C(O)CC(C)(C)CC2=O)cc1OCC	0.4	-3.1	0.4	-18.3	47.2*	-2.3%	6.5%
CCCn1c(-c2ccc(OC)cc2)nc2ccccc21	-11.6	6.2	10.2	-12.5	21.2	-3.1%	u
COC(=O)CCN(C(=O)C1C2CC3CC(C2)CC1C3)c1ccccn1 (configuration not stated)	14.2	0.0	u	-6.8	40.6*	0.9%	u
O=c1[nH]c(N/N=C/c2ccccc2Br)nnc1-c1ccccc1	25.3	-4.6	4.5	-4.2	-1.7	x	x
COc1cc2c(C#CCCO)c(-c3ccc(C#N)cc3)oc(=O)c2cc1OC	26.3	-0.1	0.5	-9.7	-0.5	8.3%	-1.4%
Fc1ccccc1N1CCN(C2CCCN(Cc3ccccc3C(F)(F)F)C2)CC1 (configuration not stated)	x	-3.6	-2.4	-8.5	x	2.8%	21.3%
Cc1nc(NC(=O)CN2CCCCC2)sc1C(=O)N(C)C	7.0	-0.6	-0.9	3.0	-0.2	x	x
CNC(=S)Nc1cc2oc3ccccc3c2cc1OC	13.8	7.4	2.3	-18.9	57.1*	-1.9%	16.5%
O=S(=O)(NCCc1csc(-c2cccnc2)n1)c1cc(F)ccc1F	39.4*	-5.6	1.9	1.3	-1.2	0.7%	1.8%
Cc1ccnn1CC(=O)N/N=C/c1c[nH]c2ccccc12	-17.7	-2.2	-2.1	-0.8	-0.2	x	x
COc1ccc(NC(=O)CSc2nc3c([nH]c4ccccc43)c(=O)n2-c2ccccc2)c(OC)c1	x	x	x	12.4	1.2	x	x
CCOC(=O)c1ccc(Nc2ccc(C(C)=O)cc2)cc1	x	4.5	3.2	x	x	x	x
CCCCN(C)C(=O)Cn1c(SCC(=O)Nc2ccc(C)c(C)c2)nc2ccccc21	x	x	x	-2.9	0.3	x	x
CCCCN(C)C(=O)C1CCN(CCCc2ccccc2)CC1	17.7	-23.5	-1.0	-1.0	5.9	-4.9%	6.0%
O=C(CN1CCN(c2ccccc2)CC1)N1CCN(c2ccccc2)CC1	-4.3	-11.2	6.8	-13.8	47.1*	u	21.0%

Screens from PubChem BioAssay.
